Rows were chosen to be rich in hits. Some 0.89% of all compounds tested hit in one or more screens of this group.
LAP4-GFP MLPCN = yeast TOR pathway LAP4-GFP modulation | S. cerevisiae LAP4-GFP multiplex, flow cytometry GFP, 3 h; median GFP as percent of DMSO wells | GFP response vs DMSO, % at 10 µM | 320,000 tested, 0.34% active | AID 2023;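 active means GFP response vs DMSO above a set limit, about the screen mean plus 3 SD, cut at about 150% in these data; inconclusive means under 70 cell events counted for the yeast strain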
AGP1 TOR yeast = alters AGP1-GFP fluorescence in TOR pathway yeast screen; S. cerevisiae AGP1-GFP multiplex flow cytometry, 3 h; GFP as percent of DMSO wells; GFP response vs DMSO, % at 10 µM; 320,000 tested, 0.02% active; AID 2066;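 active means GFP response relative to DMSO above a set limit, near screen average plus 3 SD, cut at about 150% in these data; inconclusive means fewer than 70 cells counted for the yeast strain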;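 further: median GFP channel fluorescence of the gated AGP1 strain per well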
RPL19A TOR yeast = alters RPL19A-GFP fluorescence in TOR pathway yeast screen; S. cerevisiae RPL19A-GFP strain, flow cytometry, 3 h; hits give low values; percent response vs DMSO, % at 10 µM; 330,000 tested, 0.3% active; AID 2025;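 active means percent response vs DMSO below 50%; inconclusive means fewer than 70 events counted for the yeast strain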;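 further: median channel GFP fluorescence of the barcoded RPL19A-GFP strain; lower means less RPL19A-GFP as with rapamycin TOR inhibition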
MEP2 TOR yeast = alters MEP2-GFP fluorescence in TOR pathway yeast screen; S. cerevisiae MEP2-GFP strain, flow cytometry GFP, 3 h; 100% = DMSO control level; GFP response vs DMSO, % at 10 µM; 330,000 tested, 0.51% active; AID 2016;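 active means GFP response versus DMSO above a set limit, roughly screen mean plus 3 SD, cut at about 180% in these data; inconclusive means fewer than 70 cells counted for a yeast strain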;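 further: median GFP fluorescence of the barcode-gated MEP2-GFP cells per well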
CIT2-GFP yeast = alters CIT2-GFP fluorescence in TOR pathway yeast screen; S. cerevisiae CIT2-GFP strain, flow cytometry, 3 h; 100 means same as DMSO wells; GFP response vs DMSO, % at 10 µM; 320,000 tested, 0.065% active; AID 2029;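 active means GFP response relative to DMSO above a set limit, near the screen mean plus 3 SD, cut at about 150% in these data; inconclusive means Fewer than 70 cells measured for a yeast strain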;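 further: ratio of well median GFP fluorescence to mean of DMSO wells on the plate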
Numbers stand for hits; i = inactive; ? = inconclusive; nt = no result shown; + = active, no number; ! = a repeat was not active; [ ] = another dose, or the depositor's remark.

SMILES	LAP4-GFP MLPCN	AGP1 TOR yeast	RPL19A TOR yeast	MEP2 TOR yeast	CIT2-GFP yeast
O=C(N/C(=C\c1ccc(Cl)cc1)C(=O)N1CCCCC1)c1ccco1	i	i	i	476[may fluoresce violet]	?
CC1CC(C)CN(CCCNC(=O)c2cc3c(=O)[nH]c4ccccc4c3n2C)C1 (stereo unspecified)	i	i	i	i	i
COc1ccc(NC(=O)c2cn(-c3ccccc3)nc2-c2ccncc2)cc1	i	i	i	i	i
CCN(CC)c1ccc(NC(=O)COC(=O)c2cccs2)cc1	i	?	16[may fluoresce violet]	243[may fluoresce violet]	?
Cc1ccc(C)c(-n2c(Cc3cc(=O)[nH]c(=O)[nH]3)nnc2SCC(=O)NCc2ccco2)c1	i	i	i	i	i
CN(C)c1ccc(/C=C2\SC(=O)N(CC(O)Cn3c4ccccc4c4ccccc43)C2=O)cc1 (stereo unspecified)	i	i	i	i	i
O=C(C1CCN(S(=O)(=O)c2cccs2)CC1)N(c1ccccn1)C1CCCCC1	i	?	46[may fluoresce violet]	i	?
COc1ccccc1NC(=O)C1CCN(S(=O)(=O)c2cccs2)CC1	+[may fluoresce green]	+[may fluoresce green]	i	+[may fluoresce green]	+[may fluoresce green]
Cc1nn(C(=O)c2ccco2)c(C)c1Sc1ccccc1	i	i	nt	176	i
S=c1[nH]nc(-c2ccccc2)n1/N=C/C=C/c1ccco1	i	i	i	i	i
Cc1nn(CC(=O)Nc2ccc3c(c2)CCC3)c(C)c1[N+](=O)[O-]	i	i	i	i	i
COc1ccccc1N(CCN1C(=O)c2cccc3cccc(c23)C1=O)C(=O)c1ccncc1	i	i	i	i	i
O=C(NCc1ccccn1)c1cc(-c2ccc(Cl)cc2)oc1C(F)(F)F	155	i	i	i	i
Cc1oc(-c2ccccc2F)nc1CN1CCC(C(=O)NC2CCCc3ccccc32)CC1 (stereo unspecified)	i	i	i	i	i
O=S(=O)(NCC1CCCO1)c1ccc(Cl)nc1 (stereo unspecified)	i	i	i	i	i
Cc1ccc2nc(N3C(=O)C(O)=C(C(=O)c4cc5ccccc5o4)C3c3cccs3)sc2c1 (stereo unspecified)	i	i	i	192	i
COc1ccc(NC(=O)CCS(=O)(=O)c2ccc3c(c2)CCN3C(C)=O)cc1	i	?	19[may fluoresce violet]	i	?
COc1ccc(NC(=O)CSc2n[nH]c(-c3ccccn3)n2)cc1	i	?	37[may fluoresce violet]	314[may fluoresce violet]	?
COC(=O)Nc1ccc2c(c1)N(C(=O)CCN1CCN3CCCC3C1)c1ccccc1CC2 (stereo unspecified)	157!	i	i	229!	i
O=C(O)COc1ccc(/C=N/NC(=O)c2cccc3ccccc23)cc1	i	i	i	i	i
Cc1cc(C(=O)O)cc(S(=O)(=O)Nc2ccccc2C(=O)NC(C)c2ccccc2)c1C (stereo unspecified)	i	i	i	i	i
N#C/C(=C/c1ccc(N2CCOCC2)o1)c1ccc(Br)cc1	167	i	i	i	i
CN1CCCN(C(=O)c2cccc3ccccc23)CC1	i	i	i	i	i
CC(C)N=C(Nc1ccccc1)c1cccnc1	i	i	34[may fluoresce violet]	177[may fluoresce violet]	?
CCOC(=O)c1sc(NC(=O)CN2CCN(c3ccc(OC)cc3)CC2)nc1C	i	i	i	i	i
SMILES	LAP4-GFP MLPCN	AGP1 TOR yeast	RPL19A TOR yeast	MEP2 TOR yeast	CIT2-GFP yeast
COc1c(OC)c2[nH]c(=O)cc3c4ccccc4n(c1=O)c23	i	?	18[may fluoresce violet]	365[may fluoresce violet]	?
O=c1[nH]c(CSc2ccccn2)nc2ccccc12	i	i	i	i	i
Cc1ccc(CC2CC(=O)N(Cc3ccco3)C2=O)cc1 (stereo unspecified)	191	i	i	i	i
Cc1ccc2nc(SCCCCOc3ccccc3)[nH]c2c1	i	i	i	i	i
CC1CCCCC1NC(=O)CN1CCN(Cc2ccccc2Cl)C1=O (stereo unspecified)	i	i	i	i	i
CC(=O)N1CCN(C(=O)c2cccc(S(=O)(=O)NCc3ccccc3)c2)CC1	i	i	i	i	i
CCCN(C(=O)CSc1nnc2ccccn12)C1CCS(=O)(=O)C1 (stereo unspecified)	i	i	i	i	i
O=C(CSc1ccc(Cl)cc1)Nc1cccc(-c2nc3ccccc3[nH]2)c1	i	i	i	188	i
c1ccc(OCCSc2nc3ccccc3[nH]2)cc1	i	nt	44[may fluoresce violet]	182[may fluoresce violet]	?
Cc1ccc(S(=O)(=O)CC(=O)Nc2ccccn2)cc1	i	?	28[may fluoresce violet]	233[may fluoresce violet]	?
C#CCOCCOCCOCCNc1nc(N2CCN(C(=O)CCCCCCCCCCNC(=O)[C@H](CCCN=C(N)N)n3cc(C[C@@H](C)CC)nn3)CC2)nc(N2CCN(C(=O)CCCCCCCCCCNC(=O)[C@@H]([C@H](C)CC)n3cc(CCCCCN)nn3)CC2)n1	192.6	i	i	i	i
CSc1nc(C)c(Cc2ccccc2)c(=O)[nH]1	i	i	i	i	i
Cc1cc(NC(=O)C(C)Oc2ccc(Cl)cc2Cl)n(-c2ccccc2)n1 (stereo unspecified)	i	?	38[may fluoresce violet]	i	?
CCOc1ccc(N2C(=O)CN=C2Nc2ccccc2Cl)cc1	i	i	i	i	i
CCn1nnc(NC(=O)C(C)Oc2ccc(Cl)cc2Cl)n1 (stereo unspecified)	i	i	i	i	i
Cc1cnccc1CN(C)C(=O)C1CCC(=O)N(Cc2ccccc2F)C1 (stereo unspecified)	i	?	32[may fluoresce violet]	i	?
O=C(NCC(c1ccc(F)cc1)N1CCOCC1)c1ccccc1F (stereo unspecified)	i	i	i	i	i
CCCCNC(=S)NNC(=O)C1=NN(c2cc(C)ccc2C)C(=O)CC1	i	i	i	i	i
Cc1cc(Cl)ccc1NC(=O)CN1C(=O)NC2(CCCc3ccccc32)C1=O (stereo unspecified)	i	i	i	i	i
COc1ccc(NC(=S)NCCN2CCOCC2)cc1	i	?	19[may fluoresce violet]	419[may fluoresce violet]	?
CC(=O)OCC1=C(C(=O)O)N2C(=O)[C@@H](NC(=O)Cc3cccs3)[C@H]2SC1	i	?	16[may fluoresce violet]	329[may fluoresce violet]	?
C/C(=N\NC(=O)Cc1ccc([N+](=O)[O-])cc1)c1cccnc1	i	i	i	i	151
O=[N+]([O-])c1ccccc1CNC1CCCc2ccccc21 (stereo unspecified)	i	i	i	i	i
Cc1ccc(C(C[N+](=O)[O-])n2nc(C)cc2C)cc1 (stereo unspecified)	206	i	i	i	i
COc1cc(C2c3c(c(C)c(C)oc3=O)Oc3c(C)c(C)oc(=O)c32)ccc1OS(=O)(=O)c1ccc(C)cc1	i	i	i	i	i
SMILES	LAP4-GFP MLPCN	AGP1 TOR yeast	RPL19A TOR yeast	MEP2 TOR yeast	CIT2-GFP yeast
COc1ccccc1NC(=O)COC(=O)c1cc([N+](=O)[O-])ccc1N1CCCC1	i	i	i	i	i
O=C(CN1C(=O)S/C(=C\c2cccc(Cl)c2)C1=O)NCCCn1ccnc1	i	?	50[may fluoresce violet]	707[may fluoresce violet]	?
CCn1nc(C)c(/C=N/NC(=O)c2ccc3c(c2)c(C)c(C)n3Cc2ccccc2)c1C	i	?	22[may fluoresce violet]	279[may fluoresce violet]	?
Cc1ccc2c(c1)nnn2C1CCN(S(=O)(=O)c2ccc(C(=O)N(C)C)cc2)CC1	i	i	i	i	i
CCOc1ccc(-n2c(-c3ccccc3)nnc2-c2ccccc2)cc1	i	nt	45[may fluoresce violet]	252[may fluoresce violet]	?
COCc1nnc(NC(=O)C2CCN(C(=O)c3ccco3)CC2)s1	i	i	i	968[may fluoresce violet]	?
C=CCNC(=O)c1cc2c(=O)n3cc(C)ccc3nc2nc1NCC1CCCO1 (stereo unspecified)	i	?	29[may fluoresce violet]	179[may fluoresce violet]	?
COCC(=O)Nc1cc([N+](=O)[O-])ccc1C	i	i	nt	216	i
COc1ccc(C(=O)C2CCCN(C(=O)c3cccnc3OC)C2)cc1F (stereo unspecified)	i	i	i	i	i
